# Assay outcomes (PubChem)
# HTT ATP protect: protects HTT-Q103 PC12 cells, measured by ATP | AID 1471 | PC12 HTT-Q103 induced, cytoprotection, ATP luminescence, 40 h | 0.14% of 230,000 active | Potency, µM (doses to about 56.4 µM), for inactives: cytoprotection (ATP increase), most hits filed as activators; also: % of control where 0% means no effect; nearly all actives have a fitted effect of over 45% in size
#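 Quantitative HTS on tebufenozide-induced (100 nM) PC12 cells expressing HTTQ103 exon 1–GFP; compounds tested as a concentration series; survival measured via cellular ATP.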
# HTT aggregate: reduces HttQ103-GFP aggregates in PC12 cells; 1.1% of 220,000 active; PC12 HttQ103-GFP aggregates, Acumen cytometry, 40 h; Potency, µM (highest dose often 46.1 µM), without a hit: at the top dose activity change, negative = inhibition, actives largely listed as inhibitors; also: % is scaled to controls: 0 for no effect and ±100 for the full control effect; nearly all actives have a fitted effect of over 60% in size
#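 Multiplexed with ATP-based cell death, this channel scores GFP aggregates in PC12 cells expressing inducible HTTex1-Q103-GFP. Induction used 100 nM tebufenozide; compounds were tested in concentration series.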
# ALDH1A1 block: ALDH1A1 (human) enzyme inhibition; P00352; Purified ALDH1A1, NADH fluorescence, propionaldehyde substrate; Potency, µM (highest dose often 75.3 µM), without a hit: at the top dose activity, negative = inhibition, most hits filed as inhibitors; 7.3% of 220,000 active; active = well fitted inhibition curve with a large enough effect, not every such curve was filed as active; inconclusive = small, poorly fitted or top-dose-only effect, or another doubt; inactive = no such curve, though single readings can be large or run the other way;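 also: plate controls were no enzyme wells and a reference inhibitor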
# Target sequence (P00352 whole entry, looked up): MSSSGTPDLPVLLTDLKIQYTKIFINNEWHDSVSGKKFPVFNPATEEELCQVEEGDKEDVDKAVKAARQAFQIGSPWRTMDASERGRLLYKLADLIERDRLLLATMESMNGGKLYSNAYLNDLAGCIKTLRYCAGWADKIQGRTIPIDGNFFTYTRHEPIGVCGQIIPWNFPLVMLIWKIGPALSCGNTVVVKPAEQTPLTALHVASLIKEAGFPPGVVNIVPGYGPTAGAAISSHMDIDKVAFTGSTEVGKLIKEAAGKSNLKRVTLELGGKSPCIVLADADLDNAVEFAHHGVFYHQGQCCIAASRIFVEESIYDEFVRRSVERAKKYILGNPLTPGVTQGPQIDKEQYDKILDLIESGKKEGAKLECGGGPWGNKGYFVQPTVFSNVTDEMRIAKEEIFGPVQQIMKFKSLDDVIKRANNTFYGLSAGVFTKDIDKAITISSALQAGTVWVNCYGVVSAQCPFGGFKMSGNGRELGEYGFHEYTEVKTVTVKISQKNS
# HPGD inh: inhibitors of human 15-hydroxyprostaglandin dehydrogenase (HPGD). AID 894. P15428. purified HPGD, NADH fluorescence kinetic, PGE2 substrate. 4.3% of 150,000 active. Potency, µM, for inactives: at the top dose activity change, negative = inhibition, hits mostly inhibitors; active = well fitted inhibition curve with a large enough effect, not every such curve was filed as active; inconclusive = small, poorly fitted or top-dose-only effect, or another doubt; inactive = no such curve, though single readings can be large or run the other way; also: % is scaled to controls: 0 for no effect and ±100 for the full control effect
# Target sequence (P15428 whole entry, looked up): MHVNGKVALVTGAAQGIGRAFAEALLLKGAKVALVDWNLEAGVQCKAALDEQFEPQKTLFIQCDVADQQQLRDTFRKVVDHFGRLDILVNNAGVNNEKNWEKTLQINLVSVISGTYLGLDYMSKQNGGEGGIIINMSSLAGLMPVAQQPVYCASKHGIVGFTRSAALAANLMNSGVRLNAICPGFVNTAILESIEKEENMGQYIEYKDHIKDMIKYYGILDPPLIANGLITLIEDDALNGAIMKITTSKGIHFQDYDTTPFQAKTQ
#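 NADH formation kinetics: reaction with 30 uM PGE2 and 1 mM NAD+ (final), 20 nM enzyme, Tris-HCl pH 8 with Tween 20, after 15 min compound preincubation at room temperature. Fluorescence change, last versus first of five reads.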
# Lamin A splicing: LMNA splicing modulation | HeLa LMNA splicing GFP/RFP minigene ratio, 48 h | Potency, µM (top dose mostly 46.1 µM), for the others: top-dose ratio change, negative = inhibition, actives largely listed as inhibitors | 0.01% of 200,000 active | AID 1487; active = well fitted inhibition curve with a large enough effect in the signal ratio, with a control signal flat, not every such curve was filed as active; inconclusive = small, poorly fitted or top-dose-only effect, or effect the other way, or a change in a side signal; the % refers to the signal ratio; also: % is scaled to controls: 0 for no effect and ±100 for the full control effect
#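 S3 HeLa stable clones carrying a lamin A-EGFP splicing minigene plus DsRed2 were seeded at 600 cells/well in Opti-MEM with 2% FBS, pin-dosed and incubated 48 h at 37°C. Acumen cytometry (488 nm) gave the GFP/RFP total-intensity ratio.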
# Luc counter: blocks Kinase-Glo luciferase, a counter-screen artifact | Q27757 | Kinase-Glo luciferase, ATP luminescence, 8 min | Potency, µM (series often up to 38.3 µM), for inactives: at the top dose activity change, negative = inhibition, actives largely listed as inhibitors | 0.28% of 200,000 active | AID 1379; also: % is scaled to controls: 0 for no effect and ±100 for the full control effect; nearly all actives have a fitted effect of over 60% in size
#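 Kinase-Glo luciferase light output from ATP and luciferin was measured with 10 uM ATP, within the enzyme's linear range. Buffer: 50 mM imidazole pH 7.2, 50 mM KCl, 7 mM MgCl2, 0.01% Tween 20, 0.05% BSA; luminescence read after 8 min at ambient temperature.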
# Active calls of the source: *; u = inconclusive; x = not tested or not shown; ! = a repeat was not active; [ ] = another dose, or the depositor's remark. Shown are actives, neighbours in structure and some others; about 9% of the full set was active somewhere. Unless noted, calls follow the shape of the dose curve; as a rule, active = well fitted curve in the direction sought with a large enough effect; inconclusive = small, poorly fitted or top-dose-only effect, or another doubt; inactive = no such curve, though single readings can be large; an effect the other way counts as inactive or inconclusive. Potency is read from the fitted curve at half-maximal effect.
SMILES,HTT ATP protect,HTT aggregate,ALDH1A1 block,HPGD inh,Lamin A splicing,Luc counter
CCOC(=O)C1=NOC(CNC(=O)C2=NOC(CNC(=O)c3c(-c4ccccc4Cl)noc3C)C2)C1 (centres undefined),20%,-4%,6%,-5%,-5%,3%
Cc1ccc(-n2c(C)cc(C3N=C(N)Nc4nc5ccccc5n43)c2C)c(C)c1 (centres undefined),-22%[10 µM],-6%,13µM*,-6%,-10%,-2%
COc1ccccc1/C=N/NC(=O)c1ccc(CN2C(=O)c3cccc4cccc2c34)cc1,0%[10 µM],-19%[9.22 µM],x,x,x,x
CCOC(=O)C(C(=O)OCC)C(C(=O)OCC)N1CCOCC1 (centres undefined),-18%,12%,28µM*,22µM*,u,-5%
CC(=O)[C@@H]1[C@H]2[C@@H](C(=O)[C@H]3OC[C@H]2O3)[C@@H]2C=Cc3ccccc3N12,-14%,x,x,x,x,x
Cc1cc(C)c(C#N)c(SCCS(=O)(=O)Cc2ccc(Cl)cc2)n1,3%,2%,5µM*,-17%,-1%,-6%
Cc1cc(C(=O)COC(=O)C2=NNC(=O)CC2)c(C)n1-c1ccccc1,-22%,-19%,16µM*,-19%,7%,14%
CCOC(=O)N1CCN(S(=O)(=O)c2ccc(OCC)c(C)c2)CC1,24%[10 µM],u,16µM*,-9%,u,2%
CS(=O)(=O)N(CC(=O)NCCSCc1ccccc1)c1ccccc1,-3%[10 µM],0%[9.22 µM],28µM*,x,x,-4%
Cc1cccc(N2CCN(C(=O)Cn3sc4nc(C)cc(C)c4c3=O)CC2C)c1 (centres undefined),-122%,-11%,3.5µM*,3.2µM*,5%,-8%
COc1ccc(-c2cc(=O)oc3cc(OCC(C)=O)ccc23)cc1,x,-6%,u,32µM*,u,2%
CCOc1ccc(C(=O)NC(=S)Nc2cccnc2)cc1,-9%[10 µM],12%,u,-3%,2%,-1%
CNC(=S)N/N=C(\C)c1ccc2c(c1)OCO2,-25%,-16%,u,x,u,-2%
CCCCCC1=C2CNC(Cc3ccccc3)(C(=O)OC)C=C2C(C)C1=O (centres undefined),-60%,x,-7%,-6%,x,-3%
CCc1cc2ccc(OC)cc2nc1SCC(=O)NNC(=O)c1ccco1,-2%[10 µM],8%[9.22 µM],6.3µM*,x,-15%[46 µM],2%
Cc1ccc(Cn2nnc3c(=O)[nH]c(C4CCN(C(=O)Cc5cccs5)CC4)nc32)cc1,9%[10 µM],25%,-4%,u,15%,-7%
Cc1nnc(SCc2nc3sc4c(c3c(=O)[nH]2)CCCC4)n(N)c1=O,-1%[10 µM],-5%[9.22 µM],22µM*,x,u,x
CCN1CCN(C(=O)C2CCN(S(=O)(=O)c3cccc4cccnc34)CC2)CC1,-13%,10%,11%,-11%,1%,-4%
Cn1cc(C2=C(c3ccc(Cl)cc3Cl)C(=O)NC2=O)c2ccccc21,32µM*!,x,-10%,3%,u,-2%
COc1ccc(Nc2nc(NCc3ccco3)nc(N/N=C/c3ccc(O)cc3)n2)cc1,13%[10 µM],-3%,4%,u,u,-2%
COc1cc2nc(SCc3ccc(Cl)cc3Cl)n(Cc3cccs3)c(=N)c2cc1OC,-69%,u,-1%,u,7%,1%
O=C(Nc1cccnc1)c1sc2cccc(F)c2c1Cl,-29%,-30%,u,x,u,0%
CCn1c(Cc2c(C)[nH]c3ccccc23)n[nH]c1=S,7%,-19%,u,-29%,7%,0%
COc1nc(Cl)cn(-c2ccc(C)cc2)c1=O,x,-19%,u,-21%,u,12%
CCN(CC)C(=O)c1sc(NC(=O)c2cccnc2)c(C(=O)OC)c1C,-1%[10 µM],-13%,u,20µM*,-1%,0%
SMILES,HTT ATP protect,HTT aggregate,ALDH1A1 block,HPGD inh,Lamin A splicing,Luc counter
O=C(CCCc1nc2ccccc2s1)Nc1nccs1,17%[10 µM],15%,-9%,-21%,6%,1%
COc1cnn(-c2cc(Oc3ccc(C)cc3)ncn2)c(=O)c1Cl,-15%,-4%,13µM*,-6%,0%,-7%
Cc1cc(C)nc(SCc2ccc(F)cc2)n1,3.2µM*,u,-2%,x,13%[46 µM],-3%
Cc1cc(/C=N\NC(=O)COc2cccc3cccnc23)c(C)n1-c1ccccc1,-5%[10 µM],u,14µM*,-16%,0%,-2%
CCN(CC)S(=O)(=O)c1cc(NS(=O)(=O)c2cc(Cl)ccc2Cl)ccc1C,-4%[0.074 µM],-1%,16µM*,-6%,u,2%
Cc1cccc(-c2n[nH]c(=S)n2/N=C/c2ccco2)c1,19%[10 µM],-4%[9.22 µM],x,x,x,x
COc1ccc(-c2ccc(-c3noc(-c4ccc(OC)c(OC)c4)n3)c(OC)n2)cc1,-7%[0.074 µM],4%,u,u,4%,-2%
CN1CCc2cccc3c2[C@@H]1Cc1ccc(O)c(O)c1-3,27%[1.9 µM],u,25µM*,8.9µM*!,u,-4%
CSCC[C@H](NC(=O)OC(C)(C)C)c1nnc(SCC(N)=O)o1,-10%[0.074 µM],-5%,15%,-7%,4%,-1%
C[C@H]1Cc2c(COc3ccccc3)nc3c(c2CO1)CN(C(=O)Cc1cccs1)CC3,-14%[10 µM],x,-1%[13.5 µM],-5%,u,0%[7.66 µM]
CC(=O)c1cccc(N=c2scc(-c3ccc(S(=O)(=O)N4CCOCC4)cc3)n2CCO)c1,x,u,25µM*,-7%,u,-3%
O=C(CN(Cc1ccco1)C(=O)CNS(=O)(=O)c1ccccc1)NCc1ccccc1,-32%[10 µM],11%,14µM*,-19%,6%,1%
COc1ccccc1Nc1nc(N)nc(-c2oc3ccccc3c2C)n1,-9%,8%,u,u,0%,-1%
O=C(Nc1nc2c(s1)CCCC2)Oc1ccccc1,8%,-2%,-13%,-13%,4%,1%
Cc1ccc2cc(C3C(C#N)=C(N)Oc4c3ccc3cccnc43)c(=O)[nH]c2c1 (centres undefined),-58%,2.5µM*,u,-26%,u,-3%
O=C(N/N=C/c1cc(Cl)ccc1O)c1ccccc1Br,-153%,2.5µM*,-9%,x,x,x
COc1ccccc1C(=O)N1CCN(Cc2ccc3c(c2)OCO3)CC1,3%[10 µM],2.8µM*,8%,-6%,u,-3%
C=CCN(CC=C)S(=O)(=O)c1ccc(NC(=S)NC(=O)/C=C/c2ccccc2)cc1,-9%,-7%,u,-11%,12%,-1%
O=C(CSc1ncn[nH]1)Nc1ccccc1-c1ccccc1,15%,-8%,u,-8%,21%,1%
CCN(CC)S(=O)(=O)c1ccc(NN=C2CCN(C(C)C)CC2)c([N+](=O)[O-])c1,14%[10 µM],6%[9.22 µM],x,x,x,x
